Assay results: the supplement of paper PMC10849652
The full data set covers some 7,900 targets. This sample favours those with a hit. About 0.6% of all pairs of compound and target were hits.

Columns and labels:
Test in all cases: log2 fold change, soluble protein after heating vs DMSO (PISA); higher = thermal stabilisation; K562 cells, 10 uM, 30 min; active = over 0.2 and 3.5 SD of the protein, either way, in both replicates (recomputed)
[1] = compound: CS(=O)(=O)c1ccc(-c2cnc(N)c(C(=O)Nc3ccccc3)n2)cc1
Method in brief: (§1)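 For each measurement, 10 μM compound was applied for 30 min to K562 cells at 2×10^6 cells/mL. Aliquots were heated for 3 min across 48°C-58°C, pooled, and extracted in PBS with 0.5% NP-40 at 4°C; the supernatant after 21,000xg for 90 min was soluble protein. This was quantified by TMTpro 16plex LC-MS/MS with channel sums equalised, and thermal stability was reported relative to control samples from duplicates, on a log2 fold-change scale.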

crizotinib = compound: C[C@@H](Oc1cc(-c2cnn(C3CCNCC3)c2)cnc1N)c1c(Cl)ccc(F)c1Cl [crizotinib]
Method in brief: as §1

[2] = compound: C[C@@H]1COCCN1C2=NC(=NC(=C2)C3(CC3)S(=O)(=O)C)C4=C5C=CNC5=CC=C4
Method in brief: as §1

[3] = compound: C[C@H](C1=CC=C(C=C1)C(=O)NC2=C3C=CNC3=NC=C2)N
Method in brief: as §1

duvelisib = compound: C[C@H](Nc1ncnc2nc[nH]c12)c1cc2cccc(Cl)c2c(=O)n1-c1ccccc1 [duvelisib]
Method in brief: as §1

gandotinib = compound: Cc1cc(Nc2cc(CN3CCOCC3)c3nc(C)c(Cc4ccc(Cl)cc4F)n3n2)n[nH]1 [gandotinib]
Method in brief: as §1

[4] = compound: Cc1cc(SCc2sc(-c3ccc(C(F)(F)F)cc3)nc2C)ccc1OCC(=O)O
Method in brief: as §1

doramapimod = compound: Cc1ccc(-n2nc(C(C)(C)C)cc2NC(=O)Nc2ccc(OCCN3CCOCC3)c3ccccc23)cc1 [doramapimod]
Method in brief: as §1

ispinesib = compound: Cc1ccc(C(=O)N(CCCN)[C@@H](c2nc3cc(Cl)ccc3c(=O)n2Cc2ccccc2)C(C)C)cc1 [ispinesib]
Method in brief: as §1

bafetinib = compound: Cc1ccc(NC(=O)c2ccc(CN3CC[C@H](N(C)C)C3)c(C(F)(F)F)c2)cc1Nc1nccc(-c2cncnc2)n1 [bafetinib]
Method in brief: as §1

[5] = compound: Cc1cccc(CC(=O)N2CCc3c2ccc(-c2cn(C)c4ncnc(N)c24)c3F)n1
Method in brief: as §1

nilotinib = compound: Cc1cn(-c2cc(NC(=O)c3ccc(C)c(Nc4nccc(-c5cccnc5)n4)c3)cc(C(F)(F)F)c2)cn1 [nilotinib]
Method in brief: as §1

[6] = compound: Cc1nc(Nc2n[nH]c3c2CN(C(=O)N[C@H](CN(C)C)c2ccccc2)C3(C)C)c2sccc2n1
Method in brief: as §1

dasatinib = compound: Cc1nc(Nc2ncc(C(=O)Nc3c(C)cccc3Cl)s2)cc(N2CCN(CCO)CC2)n1 [dasatinib]
Method in brief: as §1

[7] = compound: Cc1ncc(-c2ccnc(Nc3ccc(S(C)(=O)=O)cc3)n2)n1C(C)C
Method in brief: as §1

[8] = compound: Cn1cc(-c2ccc3c(c2)CCN3C(=O)Cc2cccc(C(F)(F)F)c2)c2c(N)ncnc21
Method in brief: as §1

[9] = compound: Cn1cc(-c2ccc3nnc(C(F)(F)c4ccc5ncccc5c4)n3n2)cn1
Method in brief: as §1

tipifarnib = compound: Cn1cncc1[C@@](N)(c1ccc(Cl)cc1)c1ccc2c(c1)c(-c1cccc(Cl)c1)cc(=O)n2C [tipifarnib]
Method in brief: as §1

mubritinib = compound: FC(F)(F)c1ccc(/C=C/c2nc(COc3ccc(CCCCn4ccnn4)cc3)co2)cc1 [mubritinib]
Method in brief: as §1

tozasertib = compound: Cc1cc(Nc2cc(N3CCN(C)CC3)nc(Sc3ccc(NC(=O)C4CC4)cc3)n2)n[nH]1 [tozasertib]
Method in brief: as §1

Measured: log2 fold change

PKN2 (UniProt Q16513)
inactive: [1] 0.025 | crizotinib -0.191 | [2] 0.067 | [3] -0.057 | duvelisib 0.027 | gandotinib -0.058 | [4] 0.133 | doramapimod 0.035 | ispinesib -0.028 | bafetinib 0.068 | [5] 0.062 | nilotinib 0.125 | [6] -0.219 | dasatinib -0.138 | [7] 0.051 | [8] 0.016 | [9] 0.01 | tipifarnib -0.059 | mubritinib 0.048

POGZ (UniProt Q7Z3K3)
inactive: [1] 0.044 | crizotinib -0.019 | [2] 0.242 | [3] 0.01 | duvelisib -0.115 | gandotinib 0.143 | tozasertib 0.153 | [4] 0.142 | doramapimod 0.053 | ispinesib -0.221 | [5] 0.174 | dasatinib -0.318 | [8] 0.072 | [9] 0.061 | tipifarnib -0.124

PPID (UniProt Q08752)
inactive: [1] 0.055 | crizotinib -0.102 | [2] 0.046 | [3] 0.071 | duvelisib -0.024 | gandotinib -0.145 | tozasertib 0.043 | [4] 0.088 | doramapimod 0.007 | ispinesib -0.08 | bafetinib 0.015 | [5] 0.075 | nilotinib -0.113 | [6] -0.13 | dasatinib -0.206 | [7] 0.062 | [8] 0.023 | [9] 0.076 | tipifarnib -0.148 | mubritinib -0.005

PTTG1IP (UniProt P53801)
Sequence of UniProt P53801 (P53801 whole entry, looked up): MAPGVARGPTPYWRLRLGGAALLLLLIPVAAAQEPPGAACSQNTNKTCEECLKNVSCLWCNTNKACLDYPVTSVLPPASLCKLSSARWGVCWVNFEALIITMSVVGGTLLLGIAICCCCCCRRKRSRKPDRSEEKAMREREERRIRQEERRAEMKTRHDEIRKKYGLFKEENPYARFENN
inactive: [1] 0.043 | crizotinib 0.1 | [2] 0.102 | [3] -0.044 | duvelisib 0.118 | gandotinib 0.094 | tozasertib 0.107 | [4] -0.075 | doramapimod -0.106 | bafetinib -0.105 | [5] -0.053 | nilotinib -0.061 | [6] 0.054 | dasatinib -0.002 | [7] -0.099 | [8] 0.036 | tipifarnib 0.036 | mubritinib -0.012

PLD3 (UniProt Q8IV08)
Sequence of UniProt Q8IV08 (Q8IV08 whole entry, looked up): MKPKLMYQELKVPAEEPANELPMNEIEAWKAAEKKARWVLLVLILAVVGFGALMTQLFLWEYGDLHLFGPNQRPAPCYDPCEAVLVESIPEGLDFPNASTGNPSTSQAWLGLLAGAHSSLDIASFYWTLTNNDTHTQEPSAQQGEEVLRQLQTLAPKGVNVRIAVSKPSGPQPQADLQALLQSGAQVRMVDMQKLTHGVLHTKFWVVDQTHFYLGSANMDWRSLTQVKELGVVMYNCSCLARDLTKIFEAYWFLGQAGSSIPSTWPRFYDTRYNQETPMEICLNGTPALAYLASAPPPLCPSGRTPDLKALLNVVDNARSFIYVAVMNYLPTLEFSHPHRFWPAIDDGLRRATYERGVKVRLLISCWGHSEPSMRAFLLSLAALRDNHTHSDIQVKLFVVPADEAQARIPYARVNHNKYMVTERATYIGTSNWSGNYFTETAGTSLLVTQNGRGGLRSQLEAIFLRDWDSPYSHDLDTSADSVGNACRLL
active: bafetinib -0.308
inactive: [1] -0.034 | crizotinib -0.158 | [2] 0.005 | [3] -0.03 | duvelisib -0.012 | gandotinib 0.006 | tozasertib -0.009 | [4] -0.023 | doramapimod 0.001 | ispinesib -0.132 | [5] -0.007 | nilotinib -0.043 | [6] 0.064 | dasatinib -0.024 | [7] -0.03 | [8] -0.007 | [9] 0.013 | tipifarnib -0.01 | mubritinib 0.035

PARP16 isoform 3 (UniProt Q8N5Y8)
Sequence of UniProt Q8N5Y8 (Q8N5Y8 whole entry, looked up): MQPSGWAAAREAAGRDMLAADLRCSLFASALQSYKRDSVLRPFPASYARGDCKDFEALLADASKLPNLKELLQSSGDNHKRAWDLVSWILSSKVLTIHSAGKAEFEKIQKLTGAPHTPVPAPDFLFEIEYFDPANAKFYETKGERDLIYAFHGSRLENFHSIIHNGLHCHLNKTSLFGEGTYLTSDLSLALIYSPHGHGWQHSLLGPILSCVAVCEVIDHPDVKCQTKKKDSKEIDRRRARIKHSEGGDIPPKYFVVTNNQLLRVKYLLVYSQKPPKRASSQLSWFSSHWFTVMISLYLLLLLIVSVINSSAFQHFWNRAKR
inactive: [1] -0.008 | crizotinib 0.076 | [2] -0.021 | [3] 0.079 | duvelisib 0.048 | gandotinib 0.081 | tozasertib -0.007 | [4] -0.081 | doramapimod 0.072 | bafetinib 0.096 | [5] -0.005 | nilotinib -0.034 | [6] -0.019 | dasatinib -0.009 | [7] 0.053 | [8] 0.011 | tipifarnib -0.092 | mubritinib 0.089

PRKCE (UniProt Q02156)
Sequence of UniProt Q02156 (Q02156 whole entry, looked up): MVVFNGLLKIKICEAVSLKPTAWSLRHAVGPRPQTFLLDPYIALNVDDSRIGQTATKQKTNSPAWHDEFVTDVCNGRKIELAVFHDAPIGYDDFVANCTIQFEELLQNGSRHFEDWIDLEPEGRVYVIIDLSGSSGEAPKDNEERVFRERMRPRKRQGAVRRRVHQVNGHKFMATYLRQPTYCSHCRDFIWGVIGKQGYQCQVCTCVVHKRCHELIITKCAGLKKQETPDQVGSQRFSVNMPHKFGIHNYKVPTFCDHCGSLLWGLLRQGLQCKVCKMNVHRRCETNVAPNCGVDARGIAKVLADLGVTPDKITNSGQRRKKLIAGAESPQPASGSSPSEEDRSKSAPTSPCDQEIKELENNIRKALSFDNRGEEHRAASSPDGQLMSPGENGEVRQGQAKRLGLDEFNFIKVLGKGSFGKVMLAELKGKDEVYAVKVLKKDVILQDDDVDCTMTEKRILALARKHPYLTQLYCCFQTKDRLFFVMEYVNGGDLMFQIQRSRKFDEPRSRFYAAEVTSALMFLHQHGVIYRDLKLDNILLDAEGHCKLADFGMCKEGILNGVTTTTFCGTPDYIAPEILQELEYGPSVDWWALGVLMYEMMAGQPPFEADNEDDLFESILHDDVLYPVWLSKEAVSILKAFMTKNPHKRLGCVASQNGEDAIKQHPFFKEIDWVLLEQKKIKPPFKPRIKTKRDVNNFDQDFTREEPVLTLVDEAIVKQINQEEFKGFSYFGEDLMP
active: [6] -0.335
inactive: [1] 0.051 | crizotinib -0.071 | [2] 0.083 | [3] -0.168 | duvelisib 0.032 | gandotinib -0.092 | tozasertib 0.071 | [4] 0.055 | doramapimod -0.003 | bafetinib 0.001 | [5] 0.02 | nilotinib -0.024 | dasatinib -0.118 | [7] 0.004 | [8] 0.051 | tipifarnib -0.049 | mubritinib 0.052

POLR2C (UniProt P19387)
inactive: [1] 0.019 | crizotinib 0.127 | [2] -0.062 | [3] 0.163 | duvelisib 0.032 | tozasertib 0.017 | [4] 0.113 | doramapimod 0.012 | ispinesib 0.034 | bafetinib 0.012 | nilotinib -0.042 | [6] 0.073 | dasatinib -0.031 | [8] 0.003 | [9] -0.06 | tipifarnib -0.081 | mubritinib -0.097
active: [7] 0.3

PI4K2B (UniProt Q8TCG2)
active: ispinesib -0.355
inactive: [1] 0.06 | crizotinib -0.184 | [3] 0.118 | duvelisib 0.132 | gandotinib -0.045 | tozasertib -0.168 | [4] -0.016 | doramapimod 0.01 | bafetinib -0.084 | [5] 0 | nilotinib 0.124 | [6] -0.052 | dasatinib -0.101 | [7] -0.167 | [8] 0.11 | [9] 0.146 | mubritinib 0.053

PDCD6IP (UniProt Q8WUM4)
Sequence of UniProt Q8WUM4 (Q8WUM4 whole entry, looked up): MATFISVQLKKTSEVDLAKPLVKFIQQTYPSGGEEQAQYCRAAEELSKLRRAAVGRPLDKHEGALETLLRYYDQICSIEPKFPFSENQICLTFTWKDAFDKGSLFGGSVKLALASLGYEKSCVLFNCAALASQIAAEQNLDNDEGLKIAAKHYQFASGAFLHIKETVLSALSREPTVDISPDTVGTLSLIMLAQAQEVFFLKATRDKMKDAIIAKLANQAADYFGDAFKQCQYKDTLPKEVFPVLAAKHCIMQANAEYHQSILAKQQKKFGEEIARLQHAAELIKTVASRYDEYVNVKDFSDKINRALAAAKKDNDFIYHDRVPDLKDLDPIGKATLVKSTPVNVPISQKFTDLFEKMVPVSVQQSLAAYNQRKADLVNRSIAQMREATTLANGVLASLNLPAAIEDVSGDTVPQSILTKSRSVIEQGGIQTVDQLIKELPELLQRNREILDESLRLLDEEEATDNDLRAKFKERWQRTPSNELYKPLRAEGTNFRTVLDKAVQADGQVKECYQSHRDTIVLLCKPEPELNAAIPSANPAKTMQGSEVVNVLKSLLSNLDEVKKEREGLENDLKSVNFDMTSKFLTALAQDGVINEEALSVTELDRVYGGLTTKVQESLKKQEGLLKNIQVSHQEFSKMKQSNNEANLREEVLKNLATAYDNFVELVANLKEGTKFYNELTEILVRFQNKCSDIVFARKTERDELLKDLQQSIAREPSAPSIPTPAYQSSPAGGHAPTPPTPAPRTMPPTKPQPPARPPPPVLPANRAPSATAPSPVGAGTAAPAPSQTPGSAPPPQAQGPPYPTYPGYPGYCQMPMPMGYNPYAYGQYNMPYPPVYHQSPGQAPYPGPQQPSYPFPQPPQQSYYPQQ
inactive: [1] 0.078 | crizotinib -0.177 | [2] 0.067 | [3] 0.077 | duvelisib 0.026 | gandotinib -0.117 | tozasertib 0.085 | [4] 0.17 | doramapimod -0.042 | ispinesib -0.14 | bafetinib 0.042 | [5] 0.157 | nilotinib -0.116 | [6] -0.205 | dasatinib -0.283 | [7] 0.069 | [8] 0.016 | [9] 0.068 | tipifarnib -0.221 | mubritinib 0.105

PYGL (UniProt P06737)
inactive: [1] -0.122 | crizotinib 0.003 | [2] 0.026 | [3] -0.019 | duvelisib 0.03 | gandotinib 0.013 | tozasertib -0.022 | [4] -0.023 | doramapimod 0.001 | ispinesib 0.015 | bafetinib -0.218 | [5] 0.006 | nilotinib -0.202 | [6] 0.036 | dasatinib -0.027 | [7] -0.035 | [8] 0.001 | [9] -0.005 | tipifarnib 0.016 | mubritinib 0.052

POGLUT1 (UniProt Q8NBL1)
inactive: [1] 0.064 | crizotinib 0.059 | [2] 0 | [3] 0.241 | duvelisib -0.021 | gandotinib -0.011 | tozasertib 0.004 | [4] 0.037 | doramapimod 0.029 | ispinesib 0.087 | bafetinib 0.009 | [5] 0.122 | nilotinib -0.001 | [6] 0.03 | dasatinib 0.024 | [7] -0.049 | [8] -0.022 | [9] -0.073 | tipifarnib 0.048 | mubritinib -0.046

PTP4A2 (UniProt Q12974)
active: [7] -0.43
inactive: [1] -0.001 | crizotinib 0.047 | [2] 0.026 | [3] -0.01 | duvelisib -0.057 | tozasertib 0.017 | [4] 0.05 | doramapimod -0.047 | ispinesib 0.154 | bafetinib -0.045 | nilotinib 0.007 | [6] -0.056 | dasatinib 0.089 | [8] 0.094 | [9] -0.013 | tipifarnib 0.048 | mubritinib 0.047

PSMD5 (UniProt Q16401)
Sequence of UniProt Q16401 (Q16401 whole entry, looked up): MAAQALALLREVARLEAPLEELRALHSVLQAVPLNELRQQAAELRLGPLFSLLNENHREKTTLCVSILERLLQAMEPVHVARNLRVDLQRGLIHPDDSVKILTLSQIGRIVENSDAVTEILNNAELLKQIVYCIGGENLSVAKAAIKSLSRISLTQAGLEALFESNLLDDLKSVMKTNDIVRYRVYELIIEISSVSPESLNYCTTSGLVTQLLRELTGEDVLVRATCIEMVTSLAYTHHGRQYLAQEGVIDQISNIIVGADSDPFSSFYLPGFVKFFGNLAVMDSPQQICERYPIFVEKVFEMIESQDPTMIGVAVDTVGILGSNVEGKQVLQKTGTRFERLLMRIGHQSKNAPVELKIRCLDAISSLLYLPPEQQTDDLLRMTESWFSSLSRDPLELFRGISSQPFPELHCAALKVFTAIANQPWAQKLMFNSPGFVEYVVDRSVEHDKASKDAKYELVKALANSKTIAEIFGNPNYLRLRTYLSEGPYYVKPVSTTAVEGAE
inactive: [1] 0.008 | crizotinib 0.006 | [2] 0.046 | [3] -0.064 | duvelisib -0.023 | gandotinib -0.051 | tozasertib 0.043 | [4] -0.013 | doramapimod -0.03 | ispinesib 0.03 | bafetinib -0.09 | [5] 0.006 | nilotinib -0.015 | [6] -0.026 | dasatinib -0.026 | [7] 0.006 | [8] 0.018 | [9] 0.002 | tipifarnib -0.05 | mubritinib 0.023

POP1 (UniProt Q99575)
Sequence of UniProt Q99575 (Q99575 whole entry, looked up): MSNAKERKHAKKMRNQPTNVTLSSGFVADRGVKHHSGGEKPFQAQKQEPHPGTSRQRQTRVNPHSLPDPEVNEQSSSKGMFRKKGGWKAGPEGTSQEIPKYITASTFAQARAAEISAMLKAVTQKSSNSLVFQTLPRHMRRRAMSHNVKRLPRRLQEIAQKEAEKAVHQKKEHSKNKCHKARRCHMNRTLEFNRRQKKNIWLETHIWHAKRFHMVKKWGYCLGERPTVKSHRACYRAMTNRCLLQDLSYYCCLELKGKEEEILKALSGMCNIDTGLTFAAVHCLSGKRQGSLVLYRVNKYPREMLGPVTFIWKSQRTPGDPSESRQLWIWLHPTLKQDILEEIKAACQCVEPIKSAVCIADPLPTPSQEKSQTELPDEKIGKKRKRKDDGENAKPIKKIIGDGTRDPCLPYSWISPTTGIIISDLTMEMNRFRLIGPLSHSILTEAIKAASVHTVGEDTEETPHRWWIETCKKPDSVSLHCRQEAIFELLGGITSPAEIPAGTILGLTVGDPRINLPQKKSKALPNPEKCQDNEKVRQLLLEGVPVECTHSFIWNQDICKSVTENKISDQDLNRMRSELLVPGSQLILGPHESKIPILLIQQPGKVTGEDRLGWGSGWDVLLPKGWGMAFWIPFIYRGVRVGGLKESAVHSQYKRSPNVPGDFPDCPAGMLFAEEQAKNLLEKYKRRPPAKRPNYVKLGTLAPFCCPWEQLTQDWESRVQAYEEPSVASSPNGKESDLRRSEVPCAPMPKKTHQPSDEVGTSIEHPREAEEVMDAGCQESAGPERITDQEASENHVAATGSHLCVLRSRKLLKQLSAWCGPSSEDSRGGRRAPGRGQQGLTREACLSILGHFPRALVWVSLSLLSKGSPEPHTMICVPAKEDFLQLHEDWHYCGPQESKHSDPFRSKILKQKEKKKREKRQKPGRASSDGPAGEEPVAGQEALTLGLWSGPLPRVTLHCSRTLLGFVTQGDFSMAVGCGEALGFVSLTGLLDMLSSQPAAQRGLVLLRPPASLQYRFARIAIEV
inactive: [1] -0.034 | crizotinib 0.02 | [2] -0.023 | [3] -0.05 | duvelisib -0.005 | gandotinib 0.012 | tozasertib 0.009 | [4] -0.041 | doramapimod 0.016 | ispinesib 0.039 | bafetinib 0.019 | [5] 0.002 | nilotinib 0.074 | [6] -0.018 | dasatinib 0.039 | [7] -0.037 | [8] 0.042 | [9] 0.007 | tipifarnib -0.036 | mubritinib -0.006

PRKD3 (UniProt O94806)
Sequence of UniProt O94806 (O94806 whole entry, looked up): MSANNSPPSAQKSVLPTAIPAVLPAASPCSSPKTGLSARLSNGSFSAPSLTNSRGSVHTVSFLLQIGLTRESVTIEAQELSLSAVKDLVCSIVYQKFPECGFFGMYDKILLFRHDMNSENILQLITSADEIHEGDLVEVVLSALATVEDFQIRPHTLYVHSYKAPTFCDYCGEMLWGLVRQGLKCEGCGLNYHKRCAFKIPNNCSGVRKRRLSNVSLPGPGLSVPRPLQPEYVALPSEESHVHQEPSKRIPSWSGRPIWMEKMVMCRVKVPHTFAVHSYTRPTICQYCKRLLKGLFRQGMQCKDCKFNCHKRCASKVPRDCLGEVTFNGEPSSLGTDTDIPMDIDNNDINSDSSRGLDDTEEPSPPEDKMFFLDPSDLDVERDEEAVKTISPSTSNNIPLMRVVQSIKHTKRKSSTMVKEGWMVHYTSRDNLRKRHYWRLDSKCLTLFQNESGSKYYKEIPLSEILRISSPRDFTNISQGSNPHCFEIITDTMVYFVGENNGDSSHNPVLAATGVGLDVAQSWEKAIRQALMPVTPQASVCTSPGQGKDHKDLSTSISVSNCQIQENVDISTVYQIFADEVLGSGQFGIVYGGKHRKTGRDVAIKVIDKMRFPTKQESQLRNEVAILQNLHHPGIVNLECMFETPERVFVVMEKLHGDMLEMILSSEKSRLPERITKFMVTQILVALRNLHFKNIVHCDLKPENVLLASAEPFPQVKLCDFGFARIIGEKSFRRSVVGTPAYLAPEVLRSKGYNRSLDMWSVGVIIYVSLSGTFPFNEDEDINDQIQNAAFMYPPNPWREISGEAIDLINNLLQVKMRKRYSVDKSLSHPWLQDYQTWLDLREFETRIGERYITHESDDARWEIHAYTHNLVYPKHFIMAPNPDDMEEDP
inactive: [1] -0.132 | crizotinib -0.292 | [3] -0.189 | duvelisib 0.033 | gandotinib 0.092 | [4] 0.039 | doramapimod -0.088 | ispinesib -0.237 | bafetinib -0.011 | [5] -0.231 | dasatinib -0.258 | [8] -0.079 | [9] 0.006 | mubritinib -0.062
